An excerpt weighted towards active compounds, which were near 7.5% of everything screened.
HCV inh – HCV inhibition. Huh7.5.1 HCVcc-Cre infection, luciferase reporter, 44 h. Potency, µM (series often up to 41.8 µM), for the others: at the top dose activity change, negative = inhibition, hits mostly inhibitors. 340,000 compounds, 3.4% hits. AID 651820; also: potency is read from the fitted curve at half-maximal effect
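Infectious HCVcc-Cre (~0.5 moi) was added to cells just after compound, with cells seeded 4 h earlier at 1,000 per well. Luciferase activity after 44 h culture reported infection; substrate was incubated 15 min at room temperature before reading.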
VACV mCherry inh – vaccinia inhibition (mCherry reporter); Vaccinia virus mCherry reporter infection, fluorescence; Potency, µM (highest dose often 36.5 µM), inactives show top-dose activity change, negative = inhibition, most hits filed as inhibitors; 310,000 compounds, 0.63% hits; calls by dose curve; tested in A549 cells; also: potency is read from the fitted curve at half-maximal effect; nearly all actives have a fitted effect of over 35% in size
Vaccinia Venus – inhibitors of vaccinia virus (Venus reporter); Potency, µM (series often up to 36.5 µM), for the others: at the highest dose activity change, negative = inhibition, most hits filed as inhibitors; Vaccinia virus Venus reporter expression, fluorescence; 330,000 compounds, 0.46% hits; calls by dose curve; tested in A549 cells; also: potency is read from the fitted curve at half-maximal effect; nearly all actives have a fitted effect of over 30% in size
FBPA Giardia inh – Giardia lamblia aldolase inhibition; purified Giardia FBPA; Potency, µM (highest dose often 59.6 µM), inactives show at the highest dose activity, negative = inhibition, usual class: inhibitors; 290,000 compounds, 0.71% hits; AID 2451; also: potency is read from the fitted curve at half-maximal effect; nearly all actives have a fitted effect of over 55% in size
Target sequence (A8B2U2 whole entry, looked up): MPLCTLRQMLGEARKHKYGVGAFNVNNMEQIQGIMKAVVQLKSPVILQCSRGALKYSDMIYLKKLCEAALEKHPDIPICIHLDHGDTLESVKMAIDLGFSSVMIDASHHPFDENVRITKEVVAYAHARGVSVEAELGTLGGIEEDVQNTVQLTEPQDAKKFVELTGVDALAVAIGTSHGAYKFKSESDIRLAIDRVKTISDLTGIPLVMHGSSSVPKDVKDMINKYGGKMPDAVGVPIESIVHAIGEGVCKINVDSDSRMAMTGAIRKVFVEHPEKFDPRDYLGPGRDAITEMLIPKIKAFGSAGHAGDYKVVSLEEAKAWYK
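40 nM FBPA preincubated 10 min at RT with compound (up to 57.5 uM final), then substrate plus GAPDH/TPI/NAD/arsenate coupling and diaphorase/resazurin added. Fluorescence read after 20 min at RT, 525/598 nm.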
HCMV inh – inhibitors of human cytomegalovirus. HFF cells, HCMV-luciferase reporter, 72 h; stronger effect = lower value. activity change, negative = inhibition, % at 57.5 µM. 410,000 compounds, 4.5% hits. AID 1259415; in the data active = activity change below about -60%; inconclusive = no clear call, values can overlap the other calls; inactive = above about -39%
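Luciferase read-out from HCMV-luciferase-infected HFFs (MOI 1 PFU/cell) 72 h post infection at 37C; compounds added after 16 h cell attachment; activity normalized between buffer-only basal and Salinomycin (10uM) inhibitor controls.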
FMDV antiviral – foot and mouth disease virus antiviral activity | FMDV antiviral cell-based qHTS | Potency, µM (highest dose often 57.9 µM), for inactives: top-dose activity change, negative = inhibition, most hits filed as inhibitors | 410,000 compounds, 1.2% hits | AID 1159524; calls by dose curve; tested in HEK293T cells; also: read-out not given here; potency is read from the fitted curve at half-maximal effect; nearly all actives have a fitted effect of over 45% in size
* hit, by the source's call; i = inactive; ? = inconclusive; . = no result given. Unless noted, calls follow the shape of the dose curve; as a rule, active = well fitted curve in the direction sought with a large enough effect; inconclusive = small, poorly fitted or top-dose-only effect, or another doubt; inactive = no such curve, though single readings can be large; an effect the other way counts as inactive or inconclusive. % is scaled to controls: 0 for no effect and ±100 for the full control effect.

SMILES	HCV inh	VACV mCherry inh	Vaccinia Venus	FBPA Giardia inh	HCMV inh	FMDV antiviral
COc1ccc(Cn2c(O)c(C=Nc3ccccc3)c3ccccc3c2=O)cc1	-5%	i	?	-1%	-63*	-12%
Cc1ccc(C(=O)c2cc(C)sc2NC(=O)CN2CCN(C(=O)c3ccco3)CC2)cc1	13µM*	11µM*	?	-10%	5	?
O=C(c1ccc(CS(=O)(=O)c2c(Cl)cccc2Cl)o1)N1CCN(c2ccccn2)CC1	-13%	i	-11%	-6%	-66*	?
CN(Cc1ccccc1)S(=O)(=O)c1cc(Br)cc2c1N(C(=O)C1CC1)CC2	.	-17%	-3%	.	-71*	3%
COc1cc(C(=O)N/N=C(\Cc2ncc[nH]2)c2ccccc2)cc(OC)c1OC	?	?	?	?	-20	-2%
COCC(C)NC(=O)C1CC(c2cccc(Br)c2)=NO1 (centres undefined)	3.2µM*	.	.	7%	30	14%
Cc1ccc(CN2CCCCC2C(=O)Nc2ccc(Oc3cccnc3)cc2)o1 (centres undefined)	?	-4%	-30%	6%	-33	5%
CCn1c2ccccc2c2cc(NC(=O)c3cccc(OC)c3)ccc21	11µM*	.	.	-2%	45	23%
Cc1ccc(NC(=S)Nc2ccc(OC(F)F)c(Cl)c2)cc1F	13µM*	i	-20%	-13%	?	-10%
O=C1C=C(c2cc(F)ccc2F)C[C@@H](c2ccc(Cl)cc2)C1	?	?	-17%	.	-23	-21%
Brc1ccccc1OCCCCn1cnc2ccccc21	10µM*	i	-16%	-1%	-60*	-25%
CC(c1ccccc1)N1CC(C(=O)Nc2ccc(F)cc2)CC1=O (centres undefined)	6%	.	.	.	-12	-18%
Cc1cc2oc(=O)cc(CN3CCCCC3)c2cc1C	6%	.	.	4%	14	-4%
O=S(=O)(c1ccc(Br)cc1)N1CCN=C1SCc1cccnc1	14%	-10%	-15%	-16%	-69*	-9%
O=C(CN1CCN(S(=O)(=O)c2ccc(F)cc2)CC1)Nc1ccc(Cl)c(C(F)(F)F)c1	?	.	?	.	-39	28µM*
Cc1nn(Cc2ccc([N+](=O)[O-])cc2)c(=O)n1-c1ccc(Cl)cc1	?	-12%	-10%	3%	47	-18%
Clc1ccc(-c2nc3ccc(Cl)cn3c2Cc2cccc(Cl)c2)cc1	.	44%	3%	.	16	34%
COc1ccc(CN2C(=O)CN(S(C)(=O)=O)CC2(C)C(=O)Nc2c(C)cccc2C)cc1OC (centres undefined)	.	11%	-4%	.	93	-9%
C=CCn1c(=O)n([C@@H]2O[C@H](CO)[C@@H](O)[C@H]2O)c2nc(N)[nH]c(=O)c21	.	.	.	.	.	-5%
O=C(NCC1(N2CCOCC2)CCCCCC1)c1cnn(-c2nccc(-c3ccco3)n2)c1C1CC1	.	-8%	-2%	.	.	0%
COc1ccc(C2CCc3cc(OC)c(OC)cc3C2NC=O)cc1OC (centres undefined)	.	-14%	-17%	.	-22	-24%
CCOC(=O)C1(CCc2ccccc2)CCN(C(=O)CN2C(=O)CSC2=O)CC1	0%	-3%	-3%	1%	-20	15%
CC(=O)Nc1sc2c(c1C#N)CCCC2	11µM*	i	-10%	1%	49	38%
Cc1ccc(S(=O)(=O)N2CCN(c3nc(-c4cccs4)nc4ncccc34)CC2)cc1	.	-22%	?	.	.	.
NC1=C(Br)C(=O)c2ncccc2C1=O	?	?	2.5µM*	.	-102*	4µM*
SMILES	HCV inh	VACV mCherry inh	Vaccinia Venus	FBPA Giardia inh	HCMV inh	FMDV antiviral
C=CCn1c(SCc2ccc(C#N)cc2)nnc1-c1cccc(OC)c1	-2%	.	-20%	1%	-64*	0%
CC(C)(C)C1=CC(=O)C(=O)C(C(C)(C)C)=C1	?	.	.	7.1µM*	.	28µM*
COc1cc(OC)c(C(=O)C=Cc2ccc(OC)c(OC)c2)c(OC)c1	?	10µM*	?	.	?	?
CCc1c(C)nc2ncnn2c1NCc1cccs1	-22%	-9%	-12%	.	-69*	.
Nc1ccc(N2CCN(c3ccc(Cl)c(Cl)c3)CC2)cc1	?	?	-20%	1%	-85*	0%
CC(=O)Nc1ccc(OCC(O)Cn2c(C)nc3ccccc32)cc1 (centres undefined)	-13%	-1%	-5%	-8%	-6	-24%
COc1ccc(-c2cc(C(=O)O)c3ccccc3n2)c(OC)c1	1%	.	-11%	18%	0	-18%
Cc1cc(NC(=O)C(C)Oc2ccc(Cl)cc2Cl)no1 (centres undefined)	-2%	-19%	-10%	7%	-27	19%
COc1cccc(/C=N/NC(=O)CNC(=O)COc2ccccc2)c1O	-7%	.	.	17%	11	8%
CCN(CC)CCN(C(=O)C1=COCCO1)c1nc2cc(C)cc(C)c2s1	?	i	-22%	-10%	-21	?
CCCc1cc(=O)oc2c3c(c4c(c12)OC(C)(C)C=C4)OC(C)C(C)C3O (centres undefined)	10µM*	11µM*	?	-12%	-77*	-1%
COc1ccc(-c2nnc(N3CCCCC3)c3ccccc23)cc1	17%	.	?	7%	.	?
CCc1nn(CC(=O)NCCc2ccc(OC)c(OC)c2)c(=O)c2cc3occc3n12	.	2%	-3%	.	-5	-10%
O=c1cc(-c2cccc(F)c2)oc2ccccc12	?	1%	-2%	.	42	21%
Oc1ccc(C[C@@H](CN2CCC[C@@H]2CN2C(=S)NC[C@@H]2Cc2ccccc2)N2C[C@H](Cc3ccccc3)N(CCc3ccccc3)C2=S)cc1	.	2%	-20%	.	-23	-1%
CSc1nnc(-c2ccco2)c(-c2ccco2)n1	5%	-4%	-29%	3.5µM*	55	-13%
Cc1cn(C2CC(O)C(CO)O2)c(=O)[nH]c1=O (centres undefined)	.	.	.	7%	.	.
CCc1ccc(NC(=O)C2CCN(S(=O)(=O)c3ccc4c(c3)NC(=O)C(C)S4)CC2)cc1 (centres undefined)	8.9µM*	-11%	-30%	.	-97*	-9%
CCOc1ccc(C2=Nn3c(nnc3-c3ccccc3OC)SC2)cc1	?	.	.	0%	-94*	-26%
O=C(CSc1nnnn1C1CC2CCC1C2)Nc1ccnc2ccccc12 (centres undefined)	-15%	.	?	4%	-76*	40µM*

Bioassay records from PubChem.
